# The full ranking holds about 81,000 sequences; the median of “one-hybrid fitness for binding NBS DNA” is about -0.1, and the highest 2% start at about 0.36. Only a selection was taken, and the highest values are over-represented in it overall.
# B1: Caulobacter ParB omega fusion; a variant is named by its letters at X, in order, B8GW30 (parent)
# chain: MESVVVGEPGMSEGRRGLGRGLSALLGEVDAAPAQAPGEQLGGSREAPIEILQRNPDQPRRTFREEDLEDLSNSIREKGVLQPILVRPSPDTAGEYQIVAGERAWRAAQRAGLKTVPIMVRELDDLAVLEIGIIENVQRADLNVLEEALSYKVLMEKFERTQENIAQTIGKSXSHVANXMRLLXLPDEVQSYLVSGELTAXHARAIAAAADPVALAKQIIEGGLSVRETEALARKAPNLSAGKSKGGRPPRVKDTDTQALESDLSSVLGLDVSIDHRGSTGTLTITYATLEQLDDLCNRLTRGI
# Variants of: B1
# Test: one-hybrid fitness for binding NBS DNA (the Noc-binding site; scaled: cognate 1, non-cognate 0); higher = stronger binding
# Details: with NBS DNA site
# Outline: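 Caulobacter ParB libraries with four specificity codons randomised were screened by bacterial one-hybrid selection in the E. coli USO strain, using a HIS3 reporter whose site lies 19 bp from the promoter. Selection ran for 48 hours at 37°C on M9 lacking histidine, with 0.1 mM IPTG and 5 mM 3-AT. Plasmids were Illumina-sequenced before and after selection, three replicate libraries were pooled, and variants with under 10 reads were dropped. Fitness is the log change in each variant's read ratio to wild type, rescaled against the cognate and non-cognate sites.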
row,Variant,one-hybrid fitness for binding NBS DNA
1,QMWK,≤ 0.2
2,QKIK,≤ 0.2
3,QMKK,0.436
4,QLKK,0.346
5,QKVK,≤ 0.2
6,THAP,≤ 0.2
7,SMSM,≤ 0.2
8,VLYQ,≤ 0.2
9,MNTI,≤ 0.2
10,MEPN,≤ 0.2
11,DERT,≤ 0.2
12,AAYK,≤ 0.2
13,LNIG,≤ 0.2
14,VYES,≤ 0.2
15,PHHR,≤ 0.2
16,NAEF,≤ 0.2
17,NGVK,≤ 0.2
18,AANT,≤ 0.2
19,QHRK,0.362
20,QRKK,0.777
21,QHQK,≤ 0.2
22,QSVK,≤ 0.2
23,QRLK,0.329
24,QHKK,0.416
25,QAKK,0.396
26,QIKK,0.243

row,Variant,one-hybrid fitness for binding NBS DNA
1,QSKK,0.412
2,QRVK,0.218
3,QAVK,≤ 0.2
4,QAHK,≤ 0.2
5,TDTW,≤ 0.2
6,VHWG,≤ 0.2
7,DTCT,≤ 0.2
8,VLPC,≤ 0.2
9,GGCG,≤ 0.2
10,PDVF,≤ 0.2
11,YPIT,≤ 0.2
12,SGYG,≤ 0.2
13,SCFT,≤ 0.2
14,METY,≤ 0.2
15,RRMS,0.628
16,RRMN,0.245
17,RRMH,0.403
18,RRMD,≤ 0.2
19,RRMP,≤ 0.2
20,RCMH,≤ 0.2
21,TKWD,≤ 0.2
22,AEDA,≤ 0.2
23,APCN,≤ 0.2
24,YRRI,≤ 0.2
25,AVHL,≤ 0.2
26,TDRM,≤ 0.2

row,Variant,one-hybrid fitness for binding NBS DNA
1,TYEH,≤ 0.2
2,HSVS,≤ 0.2
3,ARTM,≤ 0.2
4,HHLA,≤ 0.2
5,QTMP,≤ 0.2
6,QYMH,≤ 0.2
7,QMMS,0.333
8,QYMY,0.453
9,QYMN,≤ 0.2
10,QTMT,0.551
11,QMMT,0.378
12,QYMT,0.416
13,QYMP,≤ 0.2
14,QTMD,≤ 0.2
15,QMMF,≤ 0.2
16,QYMS,0.314
17,CSAE,≤ 0.2
18,YFMR,≤ 0.2
19,TNFF,≤ 0.2
20,AHDA,≤ 0.2
21,FHFL,≤ 0.2
22,CNVL,≤ 0.2
23,HYMT,≤ 0.2
24,QRMG,0.329
25,QCMT,0.477
26,QLMT,0.34

row,Variant,one-hybrid fitness for binding NBS DNA
1,QKMT,0.424
2,QAMT,0.346
3,QKMY,0.224
4,QSMT,0.368
5,QRMT,0.729
6,QKMN,≤ 0.2
7,QIMT,0.219
8,QRMC,0.333
9,QPMT,≤ 0.2
10,QLVV,≤ 0.2
11,KKDV,≤ 0.2
12,RLWA,≤ 0.2
13,WGTT,≤ 0.2
14,PARD,≤ 0.2
15,RCAQ,≤ 0.2
16,FSIR,≤ 0.2
17,RTFH,≤ 0.2
18,RTFP,≤ 0.2
19,RTAF,≤ 0.2
20,RTAT,0.499
21,RTFT,0.417
22,RTAQ,≤ 0.2
23,YRWR,≤ 0.2
24,QYAW,≤ 0.2
25,CWPD,≤ 0.2
26,IVKR,≤ 0.2

row,Variant,one-hybrid fitness for binding NBS DNA
1,TREN,≤ 0.2
2,RVKS,0.578
3,RVVT,0.261
4,RVKR,0.665
5,RVKT,0.652
6,RVKP,≤ 0.2
7,RVVR,0.3
8,RVKD,≤ 0.2
9,RVKN,0.203
10,RVKH,0.321
11,DVAM,≤ 0.2
12,FLSS,≤ 0.2
13,SKYT,≤ 0.2
14,PHGE,≤ 0.2
15,KVPL,≤ 0.2
16,QVKT,0.564
17,QVVT,0.248
18,QVVY,≤ 0.2
19,QVKD,≤ 0.2
20,QVKP,≤ 0.2
21,QVKS,0.49
22,QVYY,≤ 0.2
23,QVKH,0.38
24,QVKN,≤ 0.2
25,QVKM,0.229
26,QVKQ,0.241

row,Variant,one-hybrid fitness for binding NBS DNA
1,QVKY,0.383
2,MVLL,≤ 0.2
3,KYVG,≤ 0.2
4,NCLS,≤ 0.2
5,FLLI,≤ 0.2
6,SFTN,≤ 0.2
7,QSWH,≤ 0.2
8,PPWR,≤ 0.2
9,RQTQ,≤ 0.2
10,RQTP,≤ 0.2
11,RQTM,≤ 0.2
12,RQTR,0.497
13,RQTH,≤ 0.2
14,RQTS,0.436
15,RQTT,0.487
16,RQTD,≤ 0.2
17,RQTN,≤ 0.2
18,KQNL,≤ 0.2
19,SITL,≤ 0.2
20,CLCV,≤ 0.2
21,LGTW,≤ 0.2
22,DDVR,≤ 0.2
23,LTIS,≤ 0.2

# — a collection of fitness landscapes (doi:10.1016/j.celrep.2020.107928)
